# According to PubChem BioAssay (NCATS):
# Values joined by “and” are separate entries in the source; they are usually repeats but may differ in a detail not shown here. Equal entries are not always repeated. Records with an inconclusive call do not appear. Active and inactive are the calls of the source. The call rests on the fitted dose curve; in most records, active means well fitted inhibition curve with a large enough effect; inconclusive means small, poorly fitted or top-dose-only effect; inactive means flat fitted curve, though single readings scatter.
# Tested on: HEK293
# Experiment: Cytotoxic Profiling of Annotated Libraries Using Quantitative High-Throughput Screening (AID 1296008); further: nearly all actives have a fitted effect of over 60% in size
# Settings: Five cell lines viability, CellTiter-Glo ATP luminescence, 48-72 h; max response: hits give low values
# From the text: Cell-based phenotypic screening is a commonly used approach to discover biological pathways, novel drug targets, chemical probes and high-quality hit-to-lead molecules. Many hits identified from high-throughput screening campaign are ruled out through a series of follow-up potency, selectivity/specificity, and cytotoxicity assays. Prioritization of molecules with little or no cytotoxicity for a more in-depth downstream evaluation influence the future direction of projects, so cytotoxicity profiling of the screening libraries at early stage is essential for increasing the likelihood of candidate success. […] For the annotated library, we also examined the primary targets and mechanistic pathways regularly associated with cell death. To our knowledge, this is the first study to use high-throughput screening to profile large libraries for cytotoxicity assessment in both normal and cancer cell lines. In summary, the results generated here constitutes a valuable resource for the scientific community and provides insight on identifying cytotoxic compounds with particular mechanisms of action, and prioritizing compounds with suitable cytotoxicity profile for further evaluation.
# A pintool (Kalypsys) was used to transfer 23 nL of compound solution to the 1536-well assay plates. After 48 or 72 hr incubation at 37 degree Celsius, 5% CO2 and 95% humidity, 2.5 uL of CellTiter-Glo (Promega) was dispensed into each well using a dispenser (Aspect Automation, St. Paul, MN) with solenoid valves (Lee Valves, Westbrook CT). Plates were left at room temperature for 10 min before imaging the ATP-coupled luminescence using a ViewLux microplate imager (PerkinElmer, Waltham, MA).
# On the % scale 0 is the no-effect control and ±100 the full control effect; potency means the concentration at half of the fitted maximal effect.
Compound,outcome,max response,Potency
ClCCN1CCCC1,inactive,–,–
COP(=S)(OC)Oc1ccc(SC)c(C)c1,–,-0.0428% (inactive),–
CCCCC/C=C\C/C=C\C/C=C\C/C=C\CCCC(=O)NCC(=O)O,–,-7.97% (inactive),–
CC(C)c1c(CN(C)C(C)Cc2ccccc2)n(C)n(-c2ccccc2)c1=O (stereo not given),–,–,8.41 µM (active)
Cc1ncsc1CCCl,–,-8.24% (inactive),–
COP(=S)(OC)Oc1cc(Cl)c(Cl)cc1Cl,–,1.74% (inactive),–
CC(=O)C1CCOC1=O (stereo not given),inactive,–,–
O=C(N/N=C/c1ccc([N+](=O)[O-])o1)c1cc([N+](=O)[O-])cc([N+](=O)[O-])c1O,–,1.49% (inactive),–
COc1cccc2c1C(=O)c1c(O)c3c(c(O)c1C2=O)C[C@@](O)(C(=O)CO)CC3OC1CC(N2CCOC(OC)C2)C(O)C(C)O1 (stereo not given in full),–,–,0.0119 µM (active)
COc1ccc2c3c1O[C@H]1[C@H](O)CC[C@H]4[C@@H](C2)N(C)CC[C@@]341,–,-4.59% (inactive),–
COC(=O)[C@@H](N)CCCN/C(N)=N/[N+](=O)[O-],inactive,–,–
O=C1c2ccccc2C(=O)c2ccccc21,inactive,–,–
COc1cc(CCN)cc(OC)c1OC,–,-9.62% (inactive),–
CC(NC(C)(C)C)C(=O)c1cccc(Cl)c1 (stereo not given),inactive,-3.26% (inactive) and -3.1% (inactive),–
CNC(C)(C)Cc1ccccc1,–,-3.64% (inactive),–
Nc1ccccc1,inactive,–,–
CC(C)C[C@H](CN)CC(=O)O,–,2.24% (inactive),–
CCN(CCO)CCn1c(Cc2ccccc2)nc2c1c(=O)n(C)c(=O)n2C,–,-6.17% (inactive),–
COC(=O)C(Cl)C(=O)OC,inactive,–,–

Compound,outcome,max response,Potency
CN1C(=O)NC(=O)C(C)(C2=CCCCC2)C1=O (stereo not given),inactive,–,–
Clc1ccc(C(c2ccc(Cl)cc2)C(Cl)(Cl)Cl)cc1,–,-19.8% (inactive),–
CC(C(=O)c1ccccc1)N(C)C (stereo not given),–,-1.39% (inactive),–
CCc1cc2c(s1)-n1c(C)nnc1CN=C2c1ccccc1Cl,–,-15.5% (inactive),–
C[C@]12CCC(=O)C=C1CC[C@@H]1[C@H]3CC[C@](C)(O)[C@@]3(C)CC[C@@H]12,–,–,30.9 µM (active)
COc1c2c(cc3c1OCO3)CCN(C)C2,–,-25.2% (inactive),–
CCN[C@@H](C)Cc1ccccc1,–,-15.1% (inactive),–
COc1cc(CC(C)N)cc(OC)c1OC (stereo not given),–,-9.05% (inactive),–
CC(C)NC(C)C,–,1.45% (inactive),–
CN1C(=O)CCS(=O)(=O)C1c1ccc(Cl)cc1 (stereo not given),inactive,-9.62% (inactive),–
CN1CCC(O)(c2ccc(F)cc2)C(C(=O)c2ccc(F)cc2)C1 (stereo not given),–,3.5% (inactive),–
NCCc1ccc(O)cc1,inactive,–,–
C=CCC1([C@H](C)CCC)C(=O)NC(=O)NC1=O,–,1.82% (inactive),–
c1ccc2c(c1)sc1ccccc12,–,0.977% (inactive),–
CN(C)CCc1c[nH]c2cccc(OP(=O)(O)O)c12,–,-1.43% (inactive),–
C#C[C@]1(O)CC[C@H]2[C@@H]3CCC4=CC(=O)CC[C@]4(C)[C@H]3CC[C@@]21C,–,2.42% (inactive),–
Clc1ccccc1N1CCNCC1,inactive,–,–
O=c1[nH]c2ccccc2n1C1CCNCC1,–,-4.64% (inactive),–
C=C(C)[C@H]1CN[C@H](C(=O)O)[C@H]1CC(=O)O,–,0.123% (inactive),–
